Screening data as filed in PubChem.
Many of the other results were omitted from the sample, so hits are more common in it than they were.
VHR inh color = inhibitors of human VHR1 phosphatase (DUSP3); P51452; recombinant VHR phosphatase, colorimetric substrate read-out; inhibition, % at 20 µM; actives 0.7% (n = 50,000); in the data active = inhibition above about 60%
Target sequence (P51452 whole entry, looked up): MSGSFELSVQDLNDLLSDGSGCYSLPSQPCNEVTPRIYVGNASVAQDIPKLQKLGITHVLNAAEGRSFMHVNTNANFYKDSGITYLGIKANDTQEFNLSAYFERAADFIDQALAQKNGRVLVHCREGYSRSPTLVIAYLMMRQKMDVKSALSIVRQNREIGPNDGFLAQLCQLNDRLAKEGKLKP
The depositor's hits bear a star.

SMILES	VHR inh color
CC(=O)N(C)c1ccc(NC(=O)c2ccccc2[N+](=O)[O-])cc1	-5
Cc1cc(C2CCC(c3ccc(NC(=O)c4cccs4)c(C)c3)CC2)ccc1NC(=O)c1cccs1 (stereo not drawn)	-28
Brc1ccc(CC(Cc2nc3ccccc3[nH]2)c2nc3ccccc3[nH]2)cc1 (stereo not drawn)	1
O=C(Nc1cccc2ccccc12)C1C2C3CCC(C3)C12 (stereo not drawn)	79*
O=C(Nc1cccc2ccccc12)C1CC2CCC1C2 (stereo not drawn)	0
COc1ccccc1-c1cc(C(=O)O)c2ccccc2n1	11
CCCN(CCC)C(=O)c1cnn(-c2ccccc2)c1NC(=O)c1cccc(F)c1	19
C=CCN1C(=O)/C(=C\c2ccc(-c3ccc(OC)cc3[N+](=O)[O-])o2)C(=O)NC1=S	6
Cc1cc(C=O)c(C)n1-c1ccc([N+](=O)[O-])cc1	6
O=C(O)C1Nc2ccc3ccccc3c2C2C=CCC12 (stereo not drawn)	92*
CCc1c(C)sc(NC(=O)c2cccnc2)c1C(N)=O	-1
Cc1cccc(C)c1NC(=O)c1c(F)c(F)c(F)c(F)c1F	-10
Cc1ccc(-c2nc3ncccc3o2)cc1NC(=O)c1cc([N+](=O)[O-])ccc1Cl	-21
N#C/C(=C\c1ccc(-c2ccc3c(c2)COC3=O)o1)C(N)=O	35
O=C1NC(=S)NC(=O)C1=Cc1ccc(-c2ccc(C(=O)O)cc2)o1	89*
NC(=O)C(=O)Nc1cccc2ccccc12	0
COc1ccc(C2CC(=O)C3=C(C2)Nc2ccccc2NC3c2ccccc2OCc2ccccc2)cc1OC (stereo not drawn)	98*
O=[N+]([O-])c1ccc(-c2ccc(C(=S)N3CCOCC3)o2)cc1	2
O=C1N=c2ccccc2=C1c1sc(Nc2cccc(O)c2)nc1O	0
Cc1cccc(N2CCN(C(=S)c3ccc(N(C)C)cc3)CC2)c1	-14
COc1ccc(C2CC(=O)C3=C(C2)Nc2ccccc2NC3c2ccc(C)o2)cc1 (stereo not drawn)	94*
O=c1[nH]c(/C=C/c2ccc(N3CCOCC3)c([N+](=O)[O-])c2)c([N+](=O)[O-])c(=O)[nH]1	80*
COc1ccc(C2CC(=O)C3=C(C2)Nc2ccccc2NC3c2ccc(F)c(Br)c2)cc1 (stereo not drawn)	116*
O=C1C2C3C=CC(C2C(=O)N1Cc1ccccc1)C1C(=O)N(Cc2ccccc2)C(=O)C31 (stereo not drawn)	5
COc1cccc(/C=C2/C(=O)NC(=O)N(c3cccc(C)c3)C2=O)c1O	107*
SMILES	VHR inh color
CC1=C(C(=O)Nc2cccc(Cl)c2)C(c2cccs2)NC(=S)N1 (stereo not drawn)	-9
CCCCOC(=O)c1ccc(NC(=O)c2ccc(OC)c(Br)c2)cc1	-19
COC(=O)c1cc(NC(=O)COc2ccccc2)cc(C(=O)OC)c1	3
CCOC(=O)c1ccc(NC(=O)c2ccc([N+](=O)[O-])s2)cc1	-7
O=C(Nc1ccc(OC(F)(F)F)cc1)c1ccc([N+](=O)[O-])cc1Cl	-12
CC1=C(C(=O)Nc2ccc(Cl)cc2)C(c2ccc(Br)cc2)NC(=S)N1 (stereo not drawn)	-26
CCOC(=O)C1=C(C)NC(SC)=NC1c1ccc(OC)cc1 (stereo not drawn)	1
CCOC(=O)c1c(C)nc2n(CCN3CCOCC3)c3ccccc3n12	-4
CCCCNCCCCOc1cc(C)c(Cl)c(C)c1	-16
CCc1cc(C)nc2cc(-c3ccccc3)nn12	-14
CCC(=O)N1c2ccccc2NC2=C(C(=O)CC(c3ccccc3)C2)C1c1ccc([N+](=O)[O-])cc1 (stereo not drawn)	10
O=C(O)C1=CNC=C(C(=O)O)C1c1ccc(O)cc1	18
COc1ccc(-c2ccc(/C=C3/C(=O)NC(=O)N(c4ccc(C)cc4)C3=O)o2)c([N+](=O)[O-])c1	11
COc1ccc(N2C(=O)/C(=C/c3ccc(-c4ccccc4[N+](=O)[O-])o3)C(=O)NC2=S)cc1	81*
COc1ccc(/C=N/NC(=O)CC2C(=O)NN=C2C)cc1 (stereo not drawn)	16
O=C(N=Nc1c(O)[nH]c2ccccc12)C12CC3CC(CC(C3)C1)C2	-24
C=CCOc1ccc(/C=C2/N=C(C)C(C(=O)OCC)=C2O)cc1OC	12
CCOc1ccc(-c2c(C)sc(N)c2C(=O)OC(C)C)cc1	14
O=c1c2ccccc2nc(/C=C/c2ccccc2[N+](=O)[O-])n1-c1cccc2ccccc12	-32
CC(C)c1ccc(N2C(=O)NC(=O)/C(=C/c3cccc([N+](=O)[O-])c3)C2=O)cc1	6
C=CCSC1=C(C#N)C2(CCCCC2)C(C#N)C(=O)N1 (stereo not drawn)	0
COc1ccc(N2C(=O)C(Cl)=C(Nc3cccc(OC)c3)C2=O)cc1	10
COc1ccc(Br)cc1C(=O)Nc1ccccc1C(F)(F)F	-7
CC(=O)c1cccc(NC(=O)CSc2nc(C)cc(C)n2)c1	3
COc1ccc(C2CC(=O)C3=C(C2)Nc2ccccc2NC3c2cc3c(cc2Cl)OCO3)cc1 (stereo not drawn)	-17
SMILES	VHR inh color
Cc1ccc(/C=C2\SC(=N)N(c3ccc(F)cc3)C2=O)cc1	0
COc1ccc(C2CC(=O)C3=C(C2)Nc2ccccc2NC3c2coc3c(Cl)cc(Cl)cc3c2=O)cc1 (stereo not drawn)	105*
CCOC(=O)C1=C(O)/C(=C/c2cccc([N+](=O)[O-])c2)SC1=Nc1cccc(Cl)c1	18
CCOc1ccc(/C=C2\SC(=S)N(c3ccc(OC)cc3)C2=O)cc1OC	-4
CCCOC(=O)c1c(-c2ccc(OC)c(OC)c2)csc1N	20
O=C(O)C1Nc2c(Cl)cc(Cl)cc2C2C=CCC12 (stereo not drawn)	97*
